This excerpt belongs to a sample that is enriched for hits.
IDH1 R132H inh – qHTS for Inhibitors of mutant isocitrate dehydrogenase 1 (IDH1): qHTS | Isocitrate dehydrogenase [NADP] cytoplasmic (Homo sapiens), O75874 | hit rate 0.093% among 390,000 | IDH1-R132H enzyme, NADPH consumption, diaphorase/resazurin fluorescence | Potency, µM (top dose mostly 76.6 µM), for the others: top-dose activity change, negative = inhibition, usual class: inhibitors | AID 602179, 2012; further: potency means the concentration at half of the fitted maximal effect; on the % scale 0 is the no-effect control and ±100 the full control effect; nearly all actives have a fitted effect of over 65% in size
Target sequence (O75874 whole entry R132H, stated change not applied): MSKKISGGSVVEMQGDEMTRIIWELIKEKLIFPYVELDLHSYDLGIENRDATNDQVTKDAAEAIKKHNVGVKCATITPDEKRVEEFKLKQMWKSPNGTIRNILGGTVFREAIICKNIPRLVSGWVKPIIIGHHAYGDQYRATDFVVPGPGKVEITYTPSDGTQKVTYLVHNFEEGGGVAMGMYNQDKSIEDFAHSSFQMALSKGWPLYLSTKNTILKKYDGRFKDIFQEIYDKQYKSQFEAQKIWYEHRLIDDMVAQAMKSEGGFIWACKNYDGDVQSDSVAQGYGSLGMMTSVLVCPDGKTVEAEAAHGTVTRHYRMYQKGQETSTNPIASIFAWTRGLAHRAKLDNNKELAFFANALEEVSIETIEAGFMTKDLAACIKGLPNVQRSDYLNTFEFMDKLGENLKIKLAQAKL
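IDH1-R132H (0.5 ug/mL dispensed) in pH 7.5 Tris buffer was preincubated 30 min with compound, then given a substrate mix of 0.016 mM NADPH and 2 mM alpha-KG for 80 min at room temperature; remaining NADPH was read by diaphorase/resazurin fluorescence.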
RGS4 inhibitor – Inhibitors of Regulator of G Protein Signaling (RGS) 4: qHTS | hit rate 0.039% among 390,000 | AID 504845, 2011 | Transcreener GDP fluorescence polarization, RGS4-accelerated GTP hydrolysis | Regulator of G-protein signaling 4 (Homo sapiens), P49798 | Potency, µM (titrated, usually from 114 µM), for the others: at the top dose activity change, negative = inhibition, most hits filed as inhibitors; further: potency means the concentration at half of the fitted maximal effect; on the % scale 0 is the no-effect control and ±100 the full control effect; nearly all actives have a fitted effect of over 75% in size
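MLSMR compounds (23 nl, pin-transferred) preincubated 10 min at room temperature with a 500nM (2x) first reagent, then RGS4 at 900nM (2x) plus Transcreener GDP mix added; fluorescence polarization (620/688 nm) read before and after 90 min at 30 °C.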
ASM inhibitor – Inhibitors of Secretory Acid Sphingomyelinase (S-ASM): qHTS | Sphingomyelin phosphodiesterase (Homo sapiens), P17405 | placental ASM, HMU-PC fluorogenic substrate, 60 min | Potency, µM (top dose mostly 57.5 µM), inactives show top-dose activity change, negative = inhibition, actives largely listed as inhibitors | hit rate 0.006% among 340,000; further: potency means the concentration at half of the fitted maximal effect
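Steps: dispense placental human ASM, pin compound, wait 10 min at room temperature, add HMU-PC0 substrate at 9 uM final, incubate 60 min at 37 °C, add stop solution raising pH to 10, read fluorescence.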
LDHA inh – qHTS assay for inhibitors of human lactate dehydrogenase. L-lactate dehydrogenase A chain (Homo sapiens), P00338. purified LDHA, NADH/diaphorase-resazurin fluorescence; active compounds read low. activity change, % (values are at about 110 or 230 µM). hit rate 0.15% among 480,000. AID 1347041, 2019; in the data active means activity change below about -30%; inconclusive means mostly about -25% to -30%;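 further: plate controls were DMSO wells for no effect and wells without enzyme for full effect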
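Human LDH5 (2 nM) was incubated with 0.06 mM NADH and 0.2 mM pyruvate for 5 min at room temperature in Tris pH 7.4. Remaining NADH was coupled through diaphorase/resazurin, and resorufin fluorescence was read at 0 and 20 min.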
Mito fusion act – qHTS Assay for Small Molecule Inhibitors of Mitochondrial Division or Activators of Mitochondrial Fusion | S. cerevisiae fusion-defective mutant growth rescue, CellTiterGlo 48 h | Potency, µM (series often up to 46.1 µM), for the others: at the top dose growth rescue (activation), hits mostly activators | hit rate 0.23% among 320,000 | AID 485298, 2010; further: potency means the concentration at half of the fitted maximal effect; % of control where 0% means no effect; nearly all actives have a fitted effect of over 45% in size
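Growth-rescue viability read-out: after 48 h at the non-permissive 37C in glycerol/ethanol YPEG, yeast mitochondrial fusion mutants are measured by CellTiterGlo luminescence; compounds (23 nl pinned per well) restoring growth score as division inhibitors or fusion activators.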
ClpP mod – qHTS Assay for Activators of ClpP. ATP-dependent Clp protease proteolytic subunit (Bacillus subtilis (strain 168)), P80244. purified B. subtilis ClpP, FRET peptide cleavage, 20 min. Potency, µM (series often up to 57.5 µM), inactives show top-dose activity change, negative = active. hit rate 1.9% among 340,000. AID 651965, 2013; active means well fitted falling curve with a large enough effect; inconclusive means small, poorly fitted or top-dose-only effect; inactive means no such curve, though single readings can be large or run the other way; further: potency means the concentration at half of the fitted maximal effect; the source files actives as falling curves though it sought activators and does not explain the sign; nearly all actives have a fitted effect of over 65% in size
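FRET quenching reversal measured ClpP activation: 10 microg/mL B. subtilis ClpP at pH 8 with the FRET-FV decapeptide, read at 430 nm after 320 nm excitation. The 20-min minus 0-min signal was scaled between DMSO/no-enzyme wells and ADEP (5.8 microM final).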
Resorufin autofl – qHTS for Inhibitors of mutant isocitrate dehydrogenase 1 (IDH1): Cherrypicks Autofluorescence Interference; shares compounds with IDH1 R132H inh; Resorufin detection reagent fluorescence interference, cell-free; inhibition of signal, % at 51.2 µM; 750 tested, under 10 active;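 further: 0% = wells with normal resorufin and full inhibition = wells lacking resorufin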
WT IDH1 inh – qHTS for Inhibitors of mutant isocitrate dehydrogenase 1 (IDH1): Cherrypicks in WT IDH1; shares compounds with IDH1 R132H inh; WT IDH1 enzyme, NADPH diaphorase/resazurin fluorescence; Potency, µM (top dose mostly 115 µM), inactives show at the top dose activity change, negative = inhibition, most hits filed as inhibitors; hit rate 9% among 750; AID 623995, 2012;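 further: potency means the concentration at half of the fitted maximal effect; 0% = full WT IDH1 enzyme control and full inhibition = no enzyme wells; nearly all actives have a fitted effect of over 55% in size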
Target sequence (O75874 whole entry, looked up): as the sequence (O75874 whole entry R132H, stated change not applied) above, with H132R counted along it
mIDH1 confirm – qHTS for Inhibitors of mutant isocitrate dehydrogenase 1 (IDH1): Confirmation of Cherrypicks | shares compounds with IDH1 R132H inh | IDH1 R132H enzyme, NADPH diaphorase/resazurin fluorescence | Potency, µM (doses to about 76.6 µM), without a hit: at the highest dose activity change, negative = inhibition, usual class: inhibitors | hit rate 83% among 750 | AID 624002, 2012; further: potency means the concentration at half of the fitted maximal effect; nearly all actives have a fitted effect of over 50% in size
Numbers without * were called inactive; ? = inconclusive; . = not tested or not shown. Unless noted, the call rests on the fitted dose curve; in most records, active means well fitted curve in the direction sought with a large enough effect; inconclusive means small, poorly fitted or top-dose-only effect, or another doubt; inactive means no such curve, though single readings can be large; an effect the other way counts as inactive or inconclusive.

SMILES	IDH1 R132H inh	RGS4 inhibitor	ASM inhibitor	LDHA inh	Mito fusion act	ClpP mod	Resorufin autofl	WT IDH1 inh	mIDH1 confirm
COCCNC(=O)CC(C)C1CCCCC1 (stereo not drawn)	.	.	.	5	.	.	.	.	.
C#CC(=O)N(c1cc(OC)ccc1OC)C(C(=O)NC1CCCC1)c1cccs1 (stereo not drawn)	?	-11%	2%	-9	-9%	-3%	-7	11%	45µM*
COc1ccc(C)cc1-n1c(-c2ccc(Cl)cc2)cc2c1CC(C)(C)CC2=O	?	1%	.	-5	.	-10%	-1	0%	14µM*
COC(=O)[C@@]12CCCCN1[C@H](c1ccc(-c3ccc(OC)cc3)c(OC)c1)[C@@H]1C(=O)N(C)C(=O)[C@@H]12	35µM*	3%	?	4	13µM*	-28%	4	5%	5µM*
CC(C)Sc1ccc2nn(CC(=O)Nc3ccc(F)cc3Cl)c(=O)n2n1	.	.	.	-10	.	.	.	.	.
CCOC(=O)c1ccc(N2C(=O)c3n[nH]c(-c4ccco4)c3C2c2ccc(OC)cc2OC)cc1 (stereo not drawn)	?	-16%	.	3	.	-11%	1	-1%	?
O=C(CCl)c1ccc2c(c1)CCN2C(=O)C1CCCCC1	?	-26%	-2%	1	-38%	?	0	8%	40µM*
Cc1cc(C)cc(N(C(=O)c2sc(C)nc2C)C(C(=O)NCc2ccco2)c2ccccc2)c1 (stereo not drawn)	?	-7%	3%	5	-1%	3%	-10	9%	13µM*
O=c1cc(N2CCCCC2)c(-c2ccccc2)nn1Cc1ccc(Cl)cc1	-4%	5%	-14%	-7	-1%	-3%	.	.	.
O=C1CCNc2ccc(-c3ccccc3)cc21	3%	16%	14%	0	19%	-16%	.	.	.
Cc1ccc(-n2c(O)c(C=Nc3ccccc3-c3n[nH]c(=S)[nH]c3=O)c3ccccc3c2=O)c(C)c1	?	?	-4%	-1	-10%	.	-5	79µM*	35µM*
CCOc1cc(CNCc2ccccn2)cc(Cl)c1OCc1ccc(F)cc1	.	.	.	6	.	.	.	.	.
O=C1c2[nH]nc(-c3ccc(Br)cc3)c2C(c2cccc(O)c2)N1c1ccc(Cl)cc1 (stereo not drawn)	40µM*	-4%	.	-12	.	96%	-6	1%	20µM*
Cc1ccc2occ(/C=N/NC(=O)c3ccccc3O)c(=O)c2c1	-5%	9%	1%	0	-2%	4%	.	.	.

Assay outcomes: PubChem, National Center for Advancing Translational Sciences (NCATS)
